# Results: PubChem BioAssay AID720580 (National Center for Advancing Translational Sciences (NCATS), 2013)
# The whole screen tested about 330,000 compounds, of which about 1,500 (0.45%) were called active. Not shown: some 6% with an inconclusive outcome. Only a selection was taken, and actives are over-represented in it overall. Unmarked numbers belong to inactive results. Calls follow the shape of the full dose curve; tested in A549 cells.
# Test: qHTS for Stage-Specific Inhibitors of Vaccinia Orthopoxvirus: Venus Reporter Primary qHTS; also: nearly all actives have a fitted effect of over 30% in size
# Settings: Vaccinia virus Venus reporter expression, fluorescence; series mostly up to 36.5 µM; activity change, negative = inhibition: at the top concentration
# % is scaled to controls: 0 for no effect and ±100 for the full control effect; potency is read from the fitted curve at half-maximal effect.
SMILES,"activity change, negative = inhibition [%]",Potency
COc1ccc2c(c1)NC(=O)C2CC(=O)N1CCOc2c(cc(-c3cnc4ccccc4c3)cc2OC)C1 (stereo unspecified),-10.6,–
C/C(CC1CC(C)(C)OC1=O)=N/Nc1nc(-c2ccccc2)cs1 (stereo unspecified),-10.7,–
CN(Cc1ccccc1F)c1cc2c(c3c1ccn3C)C1CCC2O1 (stereo unspecified),-5.91,–
CSc1nc(Nc2ccc(F)cc2)cc(-c2ccccc2)n1,-18.6,–
Fc1cccc(Cc2c(-c3cccc(Cl)c3)nc3ccc(Br)cn23)c1,-4.21,–
C#CCOCCOCCOCCNc1nc(N2CCN(C(=O)[C@H](CCCCN)n3cc(CCC(=O)O)nn3)CC2)nc(N2CCN(C(=O)[C@H](CCCCN)n3cc(CC(C)O)nn3)CC2)n1 (stereo partly specified),-7.26,–
Fc1ccc2[nH]c3c(N4CCN(Cc5ccc6c(c5)OCO6)CC4)ncnc3c2c1,–,6.31 µM (active)
COc1ccc(-c2nc3ccc(Br)cn3c2Cc2ccc(C)cc2)cc1OC,-0.743,–
CCOC(=O)N1CCN(C(=O)C[C@@H]2C[C@@]3(C(=O)OC)CCCCC=C3N(CCC3=CCCCC3)C2=O)CC1,-3.65,–
CN(C)c1ccc(/C=C/C=C/c2ccnc3ccccc23)cc1,128,–
COc1ccc(C(O)C(O)(C(=O)OC(C)C)c2ccc(C)cc2)cc1 (stereo unspecified),-12.4,–
CC(C)Sc1nc(N)nc2c1ncn2C1OC(CO)C(O)C1O (stereo unspecified),2.2,–
Cn1c(Nc2cccc(Cl)c2)nc2ccccc21,-21.5,–
CCc1ccc(-c2nn(-c3ccccc3C)cc2C(=O)N2CCN(C3CCS(=O)(=O)C3)CC2)cc1 (stereo unspecified),-1.86,–
CCn1c(=O)c(=O)[nH]c2c(=O)oc3ccc(S(=O)(=O)Nc4ccc(OC)cc4)cc3c21,-8.32,–
CC(=O)NCCNC(=O)c1cc(-c2cccc3ccccc23)nc2ccccc12,-3.45,–
CCOC1=C2[C@@H](CN(S(=O)(=O)c3ccc(C)cc3)[C@H]2c2ccccc2F)[C@H]2C(=O)N(Cc3ccccc3)C(=O)[C@H]2C1,-12.5,–
O=C(Cc1ccc2c(c1)CCCC2)Nc1ccccc1Cl,-2.79,–
O=C(Nc1ccc(Cl)c(C(F)(F)F)c1)C1Cc2c(-c3ccccc3Oc3ccccc3)ccnc2O1 (stereo unspecified),-1.56,–
CCOC(=O)[C@]12CCCC=C1N(CCC1=CCCCC1)C(=O)[C@H](CC(=O)N1CCCCC1)C2,-21.2,–
COc1cc(OC)c2c(-c3cccc(-c4cccc(N)c4)c3)cc(=O)oc2c1,–,12.6 µM (active)
Cn1c(=O)[nH]c(=O)c2c1nc(N1CCN(CCO)CC1)n2CCSc1nc2ccccc2s1,-9.09,–

SMILES,"activity change, negative = inhibition [%]",Potency
Cc1cn(COC/C=C/c2ccccc2)c(=O)[nH]c1=O,-11,–
O=C1NC(Nc2nc3ccccc3s2)(C(F)(F)F)C(=O)N1C1CCCCC1 (stereo unspecified),–,10 µM (active)
COC(=O)C1=CN(c2c(C)cc(C)cc2C)C(N)=C(C#N)C1c1cccc(F)c1 (stereo unspecified),-25.6,–
CCN(CC)c1ccc(/C=C/c2c(C)cnc3ccc(C)cc23)cc1,-14.2,–
COc1cccc(CNC(=O)[C@@H]2CCCN2C(=O)[C@@H]2CCCN2C(=O)c2ccccc2)c1,2.4,–
Brc1cccc[n+]1Cc1cccc(C[n+]2ccccc2Br)c1,-8.21,–
CC(=O)N1Cc2cc(C(=O)NCc3cccc(F)c3)nc(-c3cccc(C4=CCCC4)c3)c2[C@H]1CCO,-20.8,–
CCCC[C@@H]1CN=C(N)N1CCCC,-24.8,–
Fc1ccc(N2CCN(Cc3ccc4c(c3)OCO4)CC2)cc1,-5.26,–
O=S1(=O)CC(N2CCN(Cc3ccccc3F)CC2)CN1Cc1cn(Cc2cccc(C(F)(F)F)c2)nn1 (stereo unspecified),-5.88,–
CN1CC[C@H](c2c(O)cc(O)c3c(=O)cc(-c4ccccc4Cl)oc23)[C@H](O)C1,–,0.0794 µM (active)
CCCCNC(=O)C[C@@H]1C[C@@]2(C(=O)OCC)CCC=C2N(Cc2cccc3ccccc23)C1=O,-13.2,–
C=CC(=O)Nc1ccc(Nc2ccnc(Nc3ccc(N4CCN(C)CC4)cc3)n2)cc1,–,10 µM (active)
CN(C)c1ccc(/C=N\Nc2ccc([N+](=O)[O-])cc2[N+](=O)[O-])cc1Cl,-16.2,–
CC1(C(=O)NCC2CCOCC2)Cc2c(-c3cccc(C(N)=O)c3)ccnc2O1 (stereo unspecified),-7.77,–
COc1cccc(CNCCc2c[nH]c3ccccc23)c1OCc1ccccc1F,–,10 µM (active)
CCOC(=O)[C@]12CCC=C1N(Cc1cccc3ccccc13)C(=O)[C@H](CC(=O)NCc1cccc(C(F)(F)F)c1)C2,-28.4,–
COc1ccc(Br)c(Cn2c(C)c(C(=O)NCc3cccs3)sc2=O)c1,-4.37,–
CC1(C)OC(=O)C2=C(C[C@@H](C3CC3)O[C@H]2CCc2cccc(Cl)c2)O1,-2.21,–
COC1C(O)C(C)OC(OC2CCC3(C=O)C(CCC4C3CCC3(C)C(C5=CC(=O)OC5)CCC43O)C2)C1O (stereo unspecified),–,0.1 µM (active)
CC(=O)Nc1cccc(-c2csc(Nc3cccc(C)n3)n2)c1,-23.1,–
O=C1Nc2ccccc2NC(c2ccc3c(c2)OCO3)=C1N(Cc1ccc(F)cc1)C(=O)c1ccco1,8.77,–

SMILES,"activity change, negative = inhibition [%]",Potency
O=C(N/N=C/c1cccc(OCc2ccccc2)c1)c1ccc(Br)o1,-10.1,–
O=C(NC1(C(F)(F)F)NC(=O)N(C2CCCCC2)C1=O)c1ccco1 (stereo unspecified),-16.3,–
CC(CCC(=O)O)C1CCC2C3C(O)C[C@@H]4CC(O)CC[C@@]4(C)C3CC[C@@]12C (stereo partly specified),–,inactive
COc1ccc(C(=O)NCc2nnc(SCC(=O)NC3=NCCS3)n2C)cc1,1.83,–
O=C1NC[C@H](Cc2ccc(O)cc2)N(C[C@H]2CCCN2C[C@H](Cc2ccccc2)N2C[C@H](Cc3ccccc3)N(CCc3ccccc3)C(=O)C2=O)C1=O,-2.33,–
N=C1c2ccccc2-c2ccccc21,-6.01,–
OCCCNc1nccc(-c2cc(Nc3cccc(Cl)c3)ncn2)n1,–,0.891 µM (active)
Cc1ccccc1-c1csc(C(O)c2cccc(Cl)c2)n1 (stereo unspecified),-11.5,–
COc1ccc(C(=O)c2c3ccc([N+](=O)[O-])cc3[n+]([O-])n2CCCN)cc1,–,10 µM (active)
O=c1[nH]c(NCCO)nnc1Cc1ccc(Cl)cc1,1.34,–
CCOC(=O)C1=CC[C@@H](c2ccncc2)N(S(=O)(=O)c2ccc(C)cc2)C1,-22.6,–
COc1ccc(-c2cc3nc(NCCOc4ccccc4)ccn3n2)cc1,-8.89,–
Cc1cc(/C=C2/SC(=O)N(CC(=O)N3CCCC3)C2=O)ccc1N1CCOCC1,-17.6,–
COc1cc(C#Cc2ccc3cc(CCCO)oc(=O)c3c2)cc(OC)c1,-27.7,–
S=C(NCc1cccnc1)Nc1ccc(Cl)cc1Cl,-2.92,–
O=c1[nH]c(N2CCN(Cc3ccc4c(c3)OCO4)CC2)nc2c1CCCC2,-2.01,–
O=C(COc1ccccc1C(=O)Nc1ccccc1)Nc1cccc(F)c1,-20.5,–
O=[N+]([O-])c1ccc(F)cc1Oc1nc(-c2cccnc2)nc2ccccc12,–,5.01 µM (active)
COc1cc(C(O)c2nc(-c3cnn(C)c3)cs2)ccc1F (stereo unspecified),4.96,–
O=Cc1cn(-c2ccccc2)nc1-c1ccccn1,-11.6,–
CCCCCNC(=O)Cc1ccc(OC)cc1,-18.1,–
CNC(=O)c1cccc2nc3ccccc3nc12,–,6.31 µM (active)
